From PubChem BioAssay
Active and inactive are the calls of the source.

Tests used:
[1] = binders of probe aFSTL3 on microarray, primary screen, stem cell growth factor project, biochemical, small-molecule microarray, fluorescence 635/667 (AID 1064); conditions: higher = more signal;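 also: measures binding of the biotinylated anti-FSTL3 antibody to printed compounds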
[2] = binders from COS7 lysate, DM2A8 probe, primary screen, torsin A project, cell lysate, small-molecule microarray, fluorescence 635/667 (AID 1065); conditions: higher = more signal, COS7 lysate expressing mutant human TOR1A
[3] = binders of probe aFGF2 on microarray, primary screen, stem cell growth factor project, biochemical, small-molecule microarray, fluorescence 635/667 (AID 1067); conditions: higher = more signal;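 also: measures binding of biotinylated aFGF2 protein to printed compounds on slides; z-score merges feature fluorescence and signal-to-noise across triplicate slides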
[4] = binders of probe aFGF10 on microarray, primary screen, stem cell growth factor project, biochemical, small-molecule microarray, fluorescence 635/667 (AID 1071); conditions: higher = more signal;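 also: score merges 667 nm spot intensity and signal to noise from triplicate slides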
[5] = biological target: Neurogenic locus notch homolog protein 2 (Homo sapiens) (UniProt Q04721); assay: Notch2 binders on small-molecule microarrays, primary screen, biochemical, small-molecule microarray, 635 nm fluorescence, stem cell growth factors (AID 1073); conditions: Notch2 binding, higher = more signal
[6] = biological target: Pro-neuregulin-1, membrane-bound isoform (Homo sapiens) (UniProt Q02297); assay: NRG1 binders on small-molecule microarrays, primary screen, psychiatric disease protein project, biochemical, small-molecule microarray, fluorescence 635/667 (AID 1075); conditions: NRG1 binding, 635 nm fluorescence, higher = more signal;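 also: score combines 667 nm spot fluorescence with signal to noise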
[7] = test system: Neuregulin-1 EGF-like domain; assay: binders of neuregulin-1 EGF-like domain, primary screen, biochemical, small-molecule microarray, 635 nm fluorescence (AID 1081); conditions: small-molecule microarray binding, higher = more signal;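 also: binding of the protein to compounds printed on small-molecule microarray slides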
[8] = FRG1 promoter luciferase signal modulators, primary screen, FRG1 inhibition for FSHD, cell-based, C2C12 myotubes, firefly/Renilla luciferase, luminescence (AID 1084); conditions: higher = more signal, called active from +8 up or from −8 down
[9] = binders of probe aFST on microarray, primary screen, stem cell growth factor project, biochemical, small-molecule microarray, fluorescence 635/667 (AID 1086); conditions: higher = more signal;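 also: score merges 667 nm fluorescence with signal-to-noise of each printed compound spot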
[10] = binders of probe aHhip on microarray, primary screen, stem cell growth factor project, biochemical, small-molecule microarray, fluorescence 635/667 (AID 1087); conditions: higher = more signal;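 also: score merges spot fluorescence at 667nm with spot signal to noise ratio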
[11] = test system: PRMT1 (protein arginine N-methyltransferase 1); assay: PRMT1 binders on small-molecule microarrays, primary screen, biochemical, small-molecule microarray, 635 nm fluorescence (AID 1088); conditions: small-molecule microarray binding, higher = more signal;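 also: binding of Prmt1 protein to compounds spotted on small-molecule microarray slides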
[12] = yeast growth modulation, basal conditions, primary screen, YJM789 clinical isolate, OD600, 24 h (AID 1089);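 also: growth of clinical yeast isolate S. cerevisiae YJM 789 seeded 1000 cells per well; test concentration not given here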; conditions: S. cerevisiae YJM789 growth, higher = more signal, called active from +8 up or from −8 down
[13] = fission yeast growth modulation, primary screen, strain 972, OD600, 24 h, no modulator (AID 1090);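 also: basal condition with compound alone and no growth modifier present; test concentration not given here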; conditions: S. pombe 972 growth, higher = more signal, called active from +8 up or from −8 down
[14] = S. cerevisiae growth modulation with rapamycin, primary screen, strain BY4716, OD600, 96 h (AID 1091); conditions: higher = more signal, called active from +8 up or from −8 down; also: test concentration not given here
[15] = biological target: Torsin-1A-interacting protein 2 (Homo sapiens) (UniProt Q8NFQ8); assay: LULL1 binders on small-molecule microarray, primary screen, cell lysate, human LULL1 lysate, 635/667 nm fluorescence (AID 1092); conditions: hLULL1 lysate binding, 635 nm fluorescence, higher = more signal;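 also: probe is lysate of COS7 cells overexpressing human LULL1; score merges per-feature 667 nm fluorescence with signal-to-noise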
[16] = E. coli growth modulation, two-sided OD650, primary screen, E. coli filamentation project, strain DRC41, 24 h (AID 1093); conditions: OD650, 24 h, higher = more signal, called active from +8 up or from −8 down;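 also: MC1000 strain lacking acrAB efflux and sulA so SOS filamentation is blocked; test concentration not given here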
[17] = small-molecule microarray binders of probe aLefty2, primary screen, biochemical, biotinylated probe, 635/667 nm fluorescence (AID 1094); conditions: higher = more signal;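 also: score merges spot fluorescence near 667 nm with spot signal-to-noise ratio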
[18] = test system: Noggin (protein binding on small-molecule microarray); assay: Noggin binders on small-molecule microarray, primary screen, biochemical, 635/667 nm fluorescence (AID 1095); conditions: 635 nm fluorescence, higher = more signal;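 also: score merges 667 nm feature fluorescence with signal to noise over triplicate slides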
[19] = biological target: Neurogenic locus notch homolog protein 3 (Homo sapiens) (UniProt Q9UM47); assay: NOTCH3 binders on small-molecule microarray, primary screen, biochemical, 635/667 nm fluorescence (AID 1096); conditions: NOTCH3 binding, 635 nm fluorescence, higher = more signal
[20] = small-molecule microarray binders of probe aEGFR, primary screen, biochemical, biotinylated probe, 635/667 nm fluorescence (AID 1097); conditions: higher = more signal;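 also: probe is a biotinylated anti-EGFR antibody binding compounds printed on slides; score combines fluorescence near 667 nm and signal to noise of each spot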

Sequence of Pro-neuregulin-1, membrane-bound isoform (Homo sapiens) (Q02297 whole entry, looked up, the tested form may be a part, canonical isoform): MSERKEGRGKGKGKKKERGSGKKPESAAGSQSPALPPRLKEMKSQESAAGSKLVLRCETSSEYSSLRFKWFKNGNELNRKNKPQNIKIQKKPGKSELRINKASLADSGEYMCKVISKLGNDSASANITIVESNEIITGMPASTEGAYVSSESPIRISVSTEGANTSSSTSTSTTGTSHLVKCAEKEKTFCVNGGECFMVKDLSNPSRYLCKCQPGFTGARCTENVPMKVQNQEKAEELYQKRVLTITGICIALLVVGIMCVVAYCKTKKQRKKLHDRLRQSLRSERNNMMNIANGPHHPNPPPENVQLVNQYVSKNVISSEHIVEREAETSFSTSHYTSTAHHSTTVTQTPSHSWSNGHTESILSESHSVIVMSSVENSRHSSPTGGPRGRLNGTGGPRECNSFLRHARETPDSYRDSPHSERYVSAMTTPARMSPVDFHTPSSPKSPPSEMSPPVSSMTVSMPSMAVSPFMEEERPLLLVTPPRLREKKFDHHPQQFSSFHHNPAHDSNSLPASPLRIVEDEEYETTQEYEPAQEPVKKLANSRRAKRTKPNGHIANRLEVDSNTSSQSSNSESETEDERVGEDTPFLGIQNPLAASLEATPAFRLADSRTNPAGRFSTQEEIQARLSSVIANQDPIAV
Sequence of Neurogenic locus notch homolog protein 3 (Homo sapiens) (Q9UM47 whole entry, looked up): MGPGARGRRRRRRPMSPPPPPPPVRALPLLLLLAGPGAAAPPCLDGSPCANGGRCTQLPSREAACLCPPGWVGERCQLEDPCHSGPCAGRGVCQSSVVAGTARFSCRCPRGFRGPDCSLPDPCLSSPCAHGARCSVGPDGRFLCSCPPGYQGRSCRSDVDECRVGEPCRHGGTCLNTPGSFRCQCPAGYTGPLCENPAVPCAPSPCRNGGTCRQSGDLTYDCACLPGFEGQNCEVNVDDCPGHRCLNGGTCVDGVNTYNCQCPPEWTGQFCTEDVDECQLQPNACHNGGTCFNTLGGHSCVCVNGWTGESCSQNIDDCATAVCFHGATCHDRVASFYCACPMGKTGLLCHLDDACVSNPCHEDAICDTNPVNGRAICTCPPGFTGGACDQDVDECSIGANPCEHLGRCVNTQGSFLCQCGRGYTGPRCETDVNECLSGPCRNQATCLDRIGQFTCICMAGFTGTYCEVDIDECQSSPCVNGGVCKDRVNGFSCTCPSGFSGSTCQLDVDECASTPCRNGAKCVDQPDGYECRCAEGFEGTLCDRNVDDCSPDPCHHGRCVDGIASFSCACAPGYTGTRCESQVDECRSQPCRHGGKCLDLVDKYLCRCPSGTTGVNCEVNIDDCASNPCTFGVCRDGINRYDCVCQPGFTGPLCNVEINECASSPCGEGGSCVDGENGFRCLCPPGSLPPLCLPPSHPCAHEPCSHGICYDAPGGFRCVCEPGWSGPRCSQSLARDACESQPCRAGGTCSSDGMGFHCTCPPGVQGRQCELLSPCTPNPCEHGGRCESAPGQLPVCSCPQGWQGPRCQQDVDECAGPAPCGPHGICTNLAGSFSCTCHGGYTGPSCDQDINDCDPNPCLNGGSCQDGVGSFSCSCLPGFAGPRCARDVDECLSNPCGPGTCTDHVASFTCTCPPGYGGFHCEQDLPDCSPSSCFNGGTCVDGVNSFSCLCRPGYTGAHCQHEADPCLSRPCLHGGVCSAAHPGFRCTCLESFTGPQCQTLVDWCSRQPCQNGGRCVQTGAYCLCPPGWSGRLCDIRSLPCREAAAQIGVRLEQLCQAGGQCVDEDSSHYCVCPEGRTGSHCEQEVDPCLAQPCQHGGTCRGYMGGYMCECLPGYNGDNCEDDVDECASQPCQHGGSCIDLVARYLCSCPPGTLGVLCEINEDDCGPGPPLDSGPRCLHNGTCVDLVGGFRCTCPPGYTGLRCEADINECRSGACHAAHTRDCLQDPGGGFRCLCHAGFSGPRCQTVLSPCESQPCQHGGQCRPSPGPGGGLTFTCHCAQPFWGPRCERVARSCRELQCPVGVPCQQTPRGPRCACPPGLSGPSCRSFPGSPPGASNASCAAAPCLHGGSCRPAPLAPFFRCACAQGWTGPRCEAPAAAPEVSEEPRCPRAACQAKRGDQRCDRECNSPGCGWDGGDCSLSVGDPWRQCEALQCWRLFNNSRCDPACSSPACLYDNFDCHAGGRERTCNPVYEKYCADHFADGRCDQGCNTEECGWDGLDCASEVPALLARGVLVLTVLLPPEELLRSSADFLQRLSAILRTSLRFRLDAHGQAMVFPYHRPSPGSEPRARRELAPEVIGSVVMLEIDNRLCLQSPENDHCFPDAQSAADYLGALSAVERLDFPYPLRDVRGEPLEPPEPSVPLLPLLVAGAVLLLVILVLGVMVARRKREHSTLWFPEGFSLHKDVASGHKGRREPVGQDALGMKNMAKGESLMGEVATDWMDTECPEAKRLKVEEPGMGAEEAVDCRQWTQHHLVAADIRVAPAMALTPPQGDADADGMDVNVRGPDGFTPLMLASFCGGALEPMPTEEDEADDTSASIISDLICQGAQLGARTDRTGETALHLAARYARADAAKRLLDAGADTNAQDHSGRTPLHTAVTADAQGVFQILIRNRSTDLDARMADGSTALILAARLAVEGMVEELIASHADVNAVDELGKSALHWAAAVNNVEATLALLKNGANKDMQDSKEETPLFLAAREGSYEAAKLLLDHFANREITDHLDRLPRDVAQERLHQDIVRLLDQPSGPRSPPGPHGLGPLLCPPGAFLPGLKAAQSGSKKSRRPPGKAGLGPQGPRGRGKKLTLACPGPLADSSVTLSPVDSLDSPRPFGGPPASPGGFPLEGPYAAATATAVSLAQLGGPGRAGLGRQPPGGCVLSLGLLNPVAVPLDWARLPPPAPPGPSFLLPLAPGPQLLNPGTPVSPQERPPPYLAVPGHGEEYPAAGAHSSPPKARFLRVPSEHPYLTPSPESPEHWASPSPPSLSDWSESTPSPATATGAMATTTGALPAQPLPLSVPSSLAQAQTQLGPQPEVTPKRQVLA
Sequence of Torsin-1A-interacting protein 2 (Homo sapiens) (Q8NFQ8 whole entry, looked up): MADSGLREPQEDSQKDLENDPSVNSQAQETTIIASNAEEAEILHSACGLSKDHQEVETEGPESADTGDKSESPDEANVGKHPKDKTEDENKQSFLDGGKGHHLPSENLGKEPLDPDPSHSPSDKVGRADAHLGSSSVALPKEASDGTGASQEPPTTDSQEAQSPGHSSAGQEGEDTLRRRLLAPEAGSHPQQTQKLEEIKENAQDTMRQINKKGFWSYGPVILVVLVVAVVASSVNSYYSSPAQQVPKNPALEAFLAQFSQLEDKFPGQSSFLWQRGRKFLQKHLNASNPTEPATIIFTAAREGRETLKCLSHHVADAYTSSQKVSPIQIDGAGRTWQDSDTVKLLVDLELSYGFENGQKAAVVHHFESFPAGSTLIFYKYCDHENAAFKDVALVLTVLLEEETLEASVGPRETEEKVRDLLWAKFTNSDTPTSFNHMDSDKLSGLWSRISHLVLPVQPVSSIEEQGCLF

With `CO[C@H](C1CCCCC1)[C@H](C)C=CCC(=O)OCCCc1ccccc1` the composite z-score [1] was -0.13, the composite z-score [2] was 0.216 and the composite z-score [3] was -0.155. It also gave a composite z-score [4] of -0.104, a composite z-score [5] of -0.163 and a composite z-score [6] of -0.137. For the same molecule, the composite z-score [7] was -0.647, the z-score [8] was 0.567 (inactive) and the composite z-score [9] was -0.175. The composite z-score [10] was -0.145, the composite z-score [11] was -0.53 and the z-score [12] was 1.37 (inactive). For the same molecule, the z-score [13] was 0.5 (inactive), the z-score [14] was 1.49 (inactive) and the composite z-score [15] was -0.242. For the same molecule, the z-score [16] was -0.0775 (inactive), the composite z-score [17] was -0.192 and the composite z-score [18] was -0.0107. It also gave a composite z-score [19] of -0.226 and a composite z-score [20] of -0.134.
Molecule `O=C1C=C[C@@H](O)[C@@H]2[C@@H]3C(=O)N(c4ccc(F)cc4F)C(=O)[C@@H]3CC[C@@H]12` has a composite z-score [1] of -0.298, a composite z-score [2] of 0.55 and a composite z-score [3] of -0.0493. It also gave a composite z-score [4] of 0.547, a composite z-score [5] of 0.611 and a composite z-score [6] of 0.12. The composite z-score [7] was 0.384, the z-score [8] was -0.996 (inactive) and the composite z-score [9] was 0.142. The composite z-score [10] was -0.0994, the composite z-score [11] was 0.0661 and the z-score [12] was -2.33 (inactive). The z-score [13] was -2.21 (inactive), the z-score [14] was -0.724 (inactive) and the composite z-score [15] was 0.587. The z-score [16] was -0.421 (inactive), the composite z-score [17] was -0.247 and the composite z-score [18] was 1.08. It also gave a composite z-score [19] of 0.134 and a composite z-score [20] of -0.162.
In the case of `COc1cccc([C@H]2Oc3ccc(OC)cc3C(=NO[C@@H](C)c3cn([C@H](CO)Cc4ccccc4)nn3)[C@@H]2O)c1`, the composite z-score [1] is reported as -0.234, the composite z-score [2] is reported as -0.346 and the composite z-score [3] is reported as -0.133. It also gave a composite z-score [4] of 0.226, a composite z-score [5] of -0.188 and a composite z-score [6] of 0.428. The composite z-score [7] was -0.123, the z-score [8] was 0.213 (inactive) and the composite z-score [9] was 0.105. For the same molecule, the composite z-score [10] was -0.134, the composite z-score [11] was 0.0733 and the z-score [12] was 0.401 (inactive). For the same molecule, the z-score [13] was 0.0329 (inactive), the z-score [14] was 0.0485 (inactive) and the composite z-score [15] was -0.123. For the same molecule, the z-score [16] was -0.486 (inactive), the composite z-score [17] was -0.21 and the composite z-score [18] was -0.335. It also gave a composite z-score [19] of -0.367 and a composite z-score [20] of -0.18.
`O=C1[C@H]2[C@H]3[C@H](O)[C@H](O)CC(=NOC[C@@H](O)COCc4ccco4)[C@H]3CC[C@H]2C(=O)N1C[C@@H]1CCCO1` gave a composite z-score [1] of -0.634, a composite z-score [2] of 1.03 and a composite z-score [3] of -0.265. The composite z-score [4] was 0.133, the composite z-score [5] was 0.256 and the composite z-score [6] was -0.285. For the same molecule, the composite z-score [7] was 1.15, the z-score [8] was 0.839 (inactive) and the composite z-score [9] was -0.181. For the same molecule, the composite z-score [10] was -0.337, the composite z-score [11] was 0.629 and the z-score [12] was -0.193 (inactive). The z-score [13] was 0.236 (inactive), the z-score [14] was -0.318 (inactive) and the composite z-score [15] was -0.884. For the same molecule, the z-score [16] was 0.0018 (inactive), the composite z-score [17] was -0.138 and the composite z-score [18] was 0.759. The composite z-score [19] was 0.28 and the composite z-score [20] was 0.0872.
For `COCCNC(=O)OCC1CCCC2(CC(OC(=O)NCc3ccc4c(c3)OCO4)CC(CCC(=O)N[C@@H](C)C(=O)OC)O2)O1` (stereo not given in full), the composite z-score [1] was -0.463, the composite z-score [2] was 0.362 and the composite z-score [3] was -0.116. It also gave a composite z-score [4] of 0.387, a composite z-score [5] of 1.05 and a composite z-score [6] of 0.191. For the same molecule, the composite z-score [7] was 0.699, the z-score [8] was 0.502 (inactive) and the composite z-score [9] was 0.171. The composite z-score [10] was -0.0994, the composite z-score [11] was 1.52 and the z-score [12] was -0.05 (inactive). For the same molecule, the z-score [13] was 1.02 (inactive), the z-score [14] was -0.62 (inactive) and the composite z-score [15] was 1.55. For the same molecule, the z-score [16] was -0.427 (inactive), the composite z-score [17] was -0.161 and the composite z-score [18] was 0.54. For the same molecule, the composite z-score [19] was 1.1 and the composite z-score [20] was -0.0286.
For `CCOC(=O)[C@H](CC(C)C)NC(=O)CCC1CC(OC(=O)NCCc2ccc(F)cc2)CC2(CCCC(COC(=O)NCCC(C)C)O2)O1` (stereo not given in full), the composite z-score [1] was -0.44, the composite z-score [2] was 0.289 and the composite z-score [3] was -0.083. For the same molecule, the composite z-score [4] was 0.297, the composite z-score [5] was -0.383 and the composite z-score [6] was 0.797. The composite z-score [7] was 0.98, the z-score [8] was 1.25 (inactive) and the composite z-score [9] was -0.128. The composite z-score [10] was 0.0722, the composite z-score [11] was 0.201 and the z-score [12] was 0.0312 (inactive). For the same molecule, the z-score [13] was 1.12 (inactive), the z-score [14] was 1.08 (inactive) and the composite z-score [15] was 1.51. For the same molecule, the z-score [16] was -0.917 (inactive), the composite z-score [17] was -0.107 and the composite z-score [18] was 0.456. For the same molecule, the composite z-score [19] was -0.496 and the composite z-score [20] was -0.0778.
Work on `CCOC(=O)[C@H](CC(C)C)NC(=O)CCC1CC(OC(=O)NCc2cccc3ccccc23)CC2(CCCC(COC(=O)NCCOC)O2)O1` (stereo not given in full) yielded a composite z-score [1] of -0.56, a composite z-score [2] of 0.071 and a composite z-score [3] of -0.0216. For the same molecule, the composite z-score [4] was 0.482, the composite z-score [5] was 1.36 and the composite z-score [6] was 1.27. For the same molecule, the composite z-score [7] was 0.931, the z-score [8] was -0.0725 (inactive) and the composite z-score [9] was 0.754. For the same molecule, the composite z-score [10] was -0.214, the composite z-score [11] was 1.5 and the z-score [12] was -1.43 (inactive). For the same molecule, the z-score [13] was -0.837 (inactive), the z-score [14] was -1.09 (inactive) and the composite z-score [15] was 2.7. The z-score [16] was -0.157 (inactive), the composite z-score [17] was -0.0633 and the composite z-score [18] was 0.607. For the same molecule, the composite z-score [19] was 1.08 and the composite z-score [20] was 0.0576.
Molecule `CO[C@H]1COC(=O)CC=C[C@H](C)[C@@H](OC)COC(=O)[C@@H](C)NC(=O)CC=C[C@@H]1C` has a composite z-score [1] of -0.548, a composite z-score [2] of 1.9 and a composite z-score [3] of -0.177. For the same molecule, the composite z-score [4] was 0.0365, the composite z-score [5] was -0.411 and the composite z-score [6] was -0.255. For the same molecule, the composite z-score [7] was 0.515, the z-score [8] was 0.447 (inactive) and the composite z-score [9] was -0.251. For the same molecule, the composite z-score [10] was -0.196, the composite z-score [11] was 1.53 and the z-score [12] was -1.02 (inactive). The z-score [13] was 0.0386 (inactive), the z-score [14] was -1.67 (inactive) and the composite z-score [15] was -1.92. The z-score [16] was -0.804 (inactive), the composite z-score [17] was -0.148 and the composite z-score [18] was 1.54. The composite z-score [19] was 0.0946 and the composite z-score [20] was -0.0727.
`COC(=O)[C@@H]1CC[C@H](C)[C@@H](c2ccc(C)cc2)N1C(=O)c1ccc(C=NO[C@H](C)c2cn([C@H](CO)Cc3ccccc3)nn2)cc1` showed a composite z-score [1] of -0.02, a composite z-score [2] of 0.522 and a composite z-score [3] of -0.0563. It also gave a composite z-score [4] of 0.674, a composite z-score [5] of 0.672 and a composite z-score [6] of -0.0294. For the same molecule, the composite z-score [7] was 1.12, the z-score [8] was 0.0599 (inactive) and the composite z-score [9] was 0.517. For the same molecule, the composite z-score [10] was 0.837, the composite z-score [11] was 1.04 and the z-score [12] was 0.149 (inactive). The z-score [13] was 0.0048 (inactive), the z-score [14] was 0.619 (inactive) and the composite z-score [15] was 0.6. The z-score [16] was -0.551 (inactive), the composite z-score [17] was 0.0943 and the composite z-score [18] was 1.19. It also gave a composite z-score [19] of 1.05 and a composite z-score [20] of 0.119.
